According to ChEMBL document CHEMBL1961873, “Compounds: GSK PKIS; Assays: Nanosyn kinase panel” (2012):

Legend:
[1] = biological target: T1, Inhibitor of nuclear factor kappa-B kinase subunit epsilon (Homo sapiens) (UniProt Q14164); conditions: at 1 µM;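 note: reported values are averaged percent inhibition figures against human IKKε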
T1 sequence (whole entry): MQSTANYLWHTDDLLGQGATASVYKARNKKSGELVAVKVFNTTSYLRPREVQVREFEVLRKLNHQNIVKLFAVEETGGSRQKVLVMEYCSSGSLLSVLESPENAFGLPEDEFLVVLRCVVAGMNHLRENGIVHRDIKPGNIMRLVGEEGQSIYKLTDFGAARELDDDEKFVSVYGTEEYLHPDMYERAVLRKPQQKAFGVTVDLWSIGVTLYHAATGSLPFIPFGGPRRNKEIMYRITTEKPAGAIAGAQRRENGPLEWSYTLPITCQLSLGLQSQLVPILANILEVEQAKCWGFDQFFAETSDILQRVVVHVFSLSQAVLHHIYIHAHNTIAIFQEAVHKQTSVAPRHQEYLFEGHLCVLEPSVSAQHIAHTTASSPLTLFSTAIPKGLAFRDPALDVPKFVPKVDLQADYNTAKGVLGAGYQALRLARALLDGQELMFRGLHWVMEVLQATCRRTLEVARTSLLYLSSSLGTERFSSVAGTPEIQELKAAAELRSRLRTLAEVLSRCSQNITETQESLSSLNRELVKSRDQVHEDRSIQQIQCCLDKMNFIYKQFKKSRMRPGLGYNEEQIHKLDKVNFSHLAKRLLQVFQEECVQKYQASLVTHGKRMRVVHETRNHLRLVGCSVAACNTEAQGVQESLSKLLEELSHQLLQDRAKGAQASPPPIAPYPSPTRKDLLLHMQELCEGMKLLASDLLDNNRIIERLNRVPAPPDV

[2] = biological target: T2, Serine/threonine-protein kinase Nek1 (Homo sapiens) (UniProt Q96PY6); conditions: at 0.1 µM
T2 sequence (whole entry): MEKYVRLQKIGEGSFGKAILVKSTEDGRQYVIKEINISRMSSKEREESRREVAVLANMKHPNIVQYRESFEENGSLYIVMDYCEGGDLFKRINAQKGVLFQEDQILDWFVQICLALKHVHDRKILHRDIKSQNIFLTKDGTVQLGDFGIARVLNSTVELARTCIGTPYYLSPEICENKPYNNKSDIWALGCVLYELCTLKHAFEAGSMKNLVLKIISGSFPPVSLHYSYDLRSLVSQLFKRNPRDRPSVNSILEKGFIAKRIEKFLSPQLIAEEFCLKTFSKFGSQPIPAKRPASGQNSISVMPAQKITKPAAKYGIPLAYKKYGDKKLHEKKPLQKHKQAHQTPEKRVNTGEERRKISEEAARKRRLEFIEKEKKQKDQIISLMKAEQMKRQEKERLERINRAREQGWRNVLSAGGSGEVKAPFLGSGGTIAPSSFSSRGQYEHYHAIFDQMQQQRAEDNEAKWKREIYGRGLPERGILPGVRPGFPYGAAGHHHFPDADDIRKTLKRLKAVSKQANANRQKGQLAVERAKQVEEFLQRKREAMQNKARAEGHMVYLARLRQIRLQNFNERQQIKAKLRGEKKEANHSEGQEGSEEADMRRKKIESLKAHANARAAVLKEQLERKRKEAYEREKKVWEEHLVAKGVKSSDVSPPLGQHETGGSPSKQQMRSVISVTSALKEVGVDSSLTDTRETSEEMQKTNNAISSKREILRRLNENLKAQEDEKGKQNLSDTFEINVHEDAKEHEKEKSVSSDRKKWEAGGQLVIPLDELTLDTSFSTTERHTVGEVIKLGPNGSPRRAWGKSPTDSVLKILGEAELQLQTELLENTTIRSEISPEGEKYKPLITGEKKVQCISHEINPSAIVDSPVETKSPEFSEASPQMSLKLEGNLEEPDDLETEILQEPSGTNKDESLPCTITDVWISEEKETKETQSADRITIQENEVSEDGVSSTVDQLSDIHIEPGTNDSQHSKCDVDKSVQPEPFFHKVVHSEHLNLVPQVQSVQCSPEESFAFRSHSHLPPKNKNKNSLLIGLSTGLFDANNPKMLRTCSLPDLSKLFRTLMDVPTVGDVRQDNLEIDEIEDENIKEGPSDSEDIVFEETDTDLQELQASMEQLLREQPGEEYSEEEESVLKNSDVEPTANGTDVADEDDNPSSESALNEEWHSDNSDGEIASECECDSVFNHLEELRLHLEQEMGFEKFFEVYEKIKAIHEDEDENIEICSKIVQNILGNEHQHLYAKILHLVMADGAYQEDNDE

[3] = biological target: T2, Serine/threonine-protein kinase Nek1 (Homo sapiens); conditions: at 1 µM
[4] = biological target: T3, Serine/threonine-protein kinase Nek2 (Homo sapiens) (UniProt P51955); conditions: at 0.1 µM
T3 sequence (whole entry): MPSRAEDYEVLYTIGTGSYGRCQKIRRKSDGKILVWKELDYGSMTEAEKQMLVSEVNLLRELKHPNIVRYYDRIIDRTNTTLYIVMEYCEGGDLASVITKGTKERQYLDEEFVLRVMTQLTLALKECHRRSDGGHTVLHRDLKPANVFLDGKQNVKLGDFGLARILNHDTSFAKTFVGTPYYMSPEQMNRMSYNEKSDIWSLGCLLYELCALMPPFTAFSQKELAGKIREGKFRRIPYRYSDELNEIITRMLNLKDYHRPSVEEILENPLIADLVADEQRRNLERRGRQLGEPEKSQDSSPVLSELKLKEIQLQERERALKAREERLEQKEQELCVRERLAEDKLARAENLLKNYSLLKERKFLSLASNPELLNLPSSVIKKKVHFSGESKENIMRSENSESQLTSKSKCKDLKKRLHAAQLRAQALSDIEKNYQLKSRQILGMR

[5] = biological target: T3, Serine/threonine-protein kinase Nek2 (Homo sapiens); conditions: at 1 µM
[6] = biological target: Serine/threonine-protein kinase Nek6 (Homo sapiens) (UniProt Q9HC98); conditions: at 0.1 µM
Sequence of Serine/threonine-protein kinase Nek6 (Homo sapiens) (Q9HC98 whole entry): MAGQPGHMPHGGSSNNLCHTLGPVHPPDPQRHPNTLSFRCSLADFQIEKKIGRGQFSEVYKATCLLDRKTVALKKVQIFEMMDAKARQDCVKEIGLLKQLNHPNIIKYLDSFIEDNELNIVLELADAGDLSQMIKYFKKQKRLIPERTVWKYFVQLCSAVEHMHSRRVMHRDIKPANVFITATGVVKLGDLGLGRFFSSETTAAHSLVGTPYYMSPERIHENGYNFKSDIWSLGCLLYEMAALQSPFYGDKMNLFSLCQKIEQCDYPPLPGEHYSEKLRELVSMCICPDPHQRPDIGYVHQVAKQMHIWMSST

[7] = biological target: Serine/threonine-protein kinase Nek6 (Homo sapiens) (UniProt Q9HC98); conditions: at 1 µM
[8] = biological target: Serine/threonine-protein kinase Nek7 (Homo sapiens) (UniProt Q8TDX7); conditions: at 0.1 µM
Sequence of Serine/threonine-protein kinase Nek7 (Homo sapiens) (Q8TDX7 whole entry, looked up): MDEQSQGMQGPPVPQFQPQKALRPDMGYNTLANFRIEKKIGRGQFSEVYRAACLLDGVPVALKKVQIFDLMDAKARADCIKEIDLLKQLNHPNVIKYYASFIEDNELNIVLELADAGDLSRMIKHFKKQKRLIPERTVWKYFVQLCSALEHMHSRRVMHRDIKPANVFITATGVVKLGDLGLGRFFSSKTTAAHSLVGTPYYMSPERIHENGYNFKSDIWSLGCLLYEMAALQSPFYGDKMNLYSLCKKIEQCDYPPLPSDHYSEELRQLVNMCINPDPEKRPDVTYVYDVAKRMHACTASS

[9] = biological target: Serine/threonine-protein kinase Nek7 (Homo sapiens) (UniProt Q8TDX7); conditions: at 1 µM
[10] = biological target: T4, Serine/threonine-protein kinase Nek9 (Homo sapiens) (UniProt Q8TD19); conditions: at 0.1 µM
T4 sequence (whole entry): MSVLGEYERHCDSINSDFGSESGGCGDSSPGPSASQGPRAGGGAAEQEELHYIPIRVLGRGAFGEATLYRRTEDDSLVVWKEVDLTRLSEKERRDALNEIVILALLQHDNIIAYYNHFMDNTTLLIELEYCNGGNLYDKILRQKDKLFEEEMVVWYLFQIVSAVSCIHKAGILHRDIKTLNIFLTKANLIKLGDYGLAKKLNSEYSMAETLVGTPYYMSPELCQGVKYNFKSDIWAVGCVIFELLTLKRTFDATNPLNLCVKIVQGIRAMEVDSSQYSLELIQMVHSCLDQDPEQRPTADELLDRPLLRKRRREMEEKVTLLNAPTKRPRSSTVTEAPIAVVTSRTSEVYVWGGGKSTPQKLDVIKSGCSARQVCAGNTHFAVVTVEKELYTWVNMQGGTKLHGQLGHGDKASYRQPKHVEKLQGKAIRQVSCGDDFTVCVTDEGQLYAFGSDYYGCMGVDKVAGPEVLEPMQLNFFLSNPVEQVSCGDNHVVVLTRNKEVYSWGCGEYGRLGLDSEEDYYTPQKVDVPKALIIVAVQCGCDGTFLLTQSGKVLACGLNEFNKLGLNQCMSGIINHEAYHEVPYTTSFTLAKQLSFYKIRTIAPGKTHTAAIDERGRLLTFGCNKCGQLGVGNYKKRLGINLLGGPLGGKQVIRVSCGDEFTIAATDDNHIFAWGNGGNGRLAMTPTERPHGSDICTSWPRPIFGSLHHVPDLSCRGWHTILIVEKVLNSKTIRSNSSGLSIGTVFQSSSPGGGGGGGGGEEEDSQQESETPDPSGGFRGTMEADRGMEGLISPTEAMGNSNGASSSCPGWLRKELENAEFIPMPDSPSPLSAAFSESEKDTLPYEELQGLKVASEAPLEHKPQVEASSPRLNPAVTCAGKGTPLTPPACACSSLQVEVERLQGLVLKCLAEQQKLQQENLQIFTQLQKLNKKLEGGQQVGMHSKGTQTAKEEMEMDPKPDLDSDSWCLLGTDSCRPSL

[11] = biological target: T4, Serine/threonine-protein kinase Nek9 (Homo sapiens); conditions: at 1 µM
[12] = biological target: Serine/threonine-protein kinase PLK1 (Homo sapiens) (UniProt P53350); conditions: at 0.1 µM
Sequence of Serine/threonine-protein kinase PLK1 (Homo sapiens) (P53350 whole entry): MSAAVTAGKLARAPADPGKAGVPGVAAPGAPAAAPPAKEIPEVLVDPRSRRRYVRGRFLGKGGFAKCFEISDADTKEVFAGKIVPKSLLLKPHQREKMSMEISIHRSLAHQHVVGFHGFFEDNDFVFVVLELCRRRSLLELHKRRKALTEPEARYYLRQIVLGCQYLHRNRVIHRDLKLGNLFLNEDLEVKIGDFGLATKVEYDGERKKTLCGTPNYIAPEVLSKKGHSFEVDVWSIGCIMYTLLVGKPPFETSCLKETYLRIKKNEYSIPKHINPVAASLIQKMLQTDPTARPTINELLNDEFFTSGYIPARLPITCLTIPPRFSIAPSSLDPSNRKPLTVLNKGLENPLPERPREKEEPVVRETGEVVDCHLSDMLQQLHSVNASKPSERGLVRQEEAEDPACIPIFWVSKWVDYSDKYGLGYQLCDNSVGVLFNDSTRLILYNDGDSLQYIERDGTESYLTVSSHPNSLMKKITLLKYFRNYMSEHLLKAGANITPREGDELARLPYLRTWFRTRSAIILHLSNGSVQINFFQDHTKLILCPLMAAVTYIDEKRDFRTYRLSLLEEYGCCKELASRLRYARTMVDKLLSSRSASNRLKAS

[13] = biological target: Serine/threonine-protein kinase PLK1 (Homo sapiens) (UniProt P53350); conditions: at 1 µM
[14] = biological target: T5, Dual specificity protein kinase TTK (Homo sapiens) (UniProt P33981); conditions: at 0.1 µM
T5 sequence (whole entry): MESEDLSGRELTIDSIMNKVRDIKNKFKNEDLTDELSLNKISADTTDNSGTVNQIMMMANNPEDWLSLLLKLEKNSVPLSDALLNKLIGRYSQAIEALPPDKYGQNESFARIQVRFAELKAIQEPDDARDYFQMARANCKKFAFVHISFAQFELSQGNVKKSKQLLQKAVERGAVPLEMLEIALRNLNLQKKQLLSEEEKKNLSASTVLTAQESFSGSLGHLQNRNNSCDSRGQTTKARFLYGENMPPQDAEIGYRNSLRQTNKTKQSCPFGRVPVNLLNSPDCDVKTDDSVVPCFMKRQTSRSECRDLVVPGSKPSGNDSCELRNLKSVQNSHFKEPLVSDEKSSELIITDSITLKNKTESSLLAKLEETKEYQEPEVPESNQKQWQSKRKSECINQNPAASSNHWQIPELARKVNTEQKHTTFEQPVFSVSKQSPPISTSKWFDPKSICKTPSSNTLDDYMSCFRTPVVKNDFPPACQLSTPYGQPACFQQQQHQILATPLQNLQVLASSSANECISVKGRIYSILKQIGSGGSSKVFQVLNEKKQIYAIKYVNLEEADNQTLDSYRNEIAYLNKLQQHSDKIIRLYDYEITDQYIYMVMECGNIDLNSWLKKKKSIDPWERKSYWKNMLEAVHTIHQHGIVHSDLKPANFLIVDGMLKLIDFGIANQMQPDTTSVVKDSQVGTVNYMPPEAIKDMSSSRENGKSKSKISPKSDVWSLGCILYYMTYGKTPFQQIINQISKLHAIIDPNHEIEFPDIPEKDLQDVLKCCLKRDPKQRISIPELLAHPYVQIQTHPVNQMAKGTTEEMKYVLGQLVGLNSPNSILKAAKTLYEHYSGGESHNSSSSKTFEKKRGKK

[15] = system: T6, Receptor-type tyrosine-protein kinase FLT3 (Homo sapiens), P36888 [D835Y]; conditions: at 1 µM
T6 sequence (whole entry): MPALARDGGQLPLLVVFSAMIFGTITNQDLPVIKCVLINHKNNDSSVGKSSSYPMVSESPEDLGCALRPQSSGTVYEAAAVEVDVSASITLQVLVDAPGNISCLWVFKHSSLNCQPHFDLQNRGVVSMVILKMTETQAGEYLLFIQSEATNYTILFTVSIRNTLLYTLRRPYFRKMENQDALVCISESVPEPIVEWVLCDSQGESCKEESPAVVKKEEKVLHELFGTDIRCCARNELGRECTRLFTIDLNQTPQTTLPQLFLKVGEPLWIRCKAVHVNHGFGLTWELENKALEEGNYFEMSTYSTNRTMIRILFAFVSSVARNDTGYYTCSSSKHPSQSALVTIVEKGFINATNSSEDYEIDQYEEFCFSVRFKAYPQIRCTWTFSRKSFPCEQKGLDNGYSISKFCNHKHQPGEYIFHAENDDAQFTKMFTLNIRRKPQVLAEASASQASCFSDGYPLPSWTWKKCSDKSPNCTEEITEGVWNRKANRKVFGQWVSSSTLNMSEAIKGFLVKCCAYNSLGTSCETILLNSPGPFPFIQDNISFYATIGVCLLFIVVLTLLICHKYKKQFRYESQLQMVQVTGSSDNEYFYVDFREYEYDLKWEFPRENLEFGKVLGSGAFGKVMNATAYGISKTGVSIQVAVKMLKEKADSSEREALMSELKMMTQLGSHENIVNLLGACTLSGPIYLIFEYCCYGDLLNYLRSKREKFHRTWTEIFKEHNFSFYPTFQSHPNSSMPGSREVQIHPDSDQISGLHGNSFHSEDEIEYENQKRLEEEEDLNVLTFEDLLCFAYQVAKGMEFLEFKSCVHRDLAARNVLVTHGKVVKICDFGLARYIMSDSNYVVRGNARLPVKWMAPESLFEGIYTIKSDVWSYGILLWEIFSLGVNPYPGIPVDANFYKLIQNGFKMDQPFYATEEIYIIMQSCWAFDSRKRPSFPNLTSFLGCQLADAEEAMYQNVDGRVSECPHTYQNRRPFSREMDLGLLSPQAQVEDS

[16] = biological target: Vascular endothelial growth factor receptor 3 (Homo sapiens) (UniProt P35916); conditions: at 0.1 µM
Sequence of Vascular endothelial growth factor receptor 3 (Homo sapiens) (P35916 whole entry): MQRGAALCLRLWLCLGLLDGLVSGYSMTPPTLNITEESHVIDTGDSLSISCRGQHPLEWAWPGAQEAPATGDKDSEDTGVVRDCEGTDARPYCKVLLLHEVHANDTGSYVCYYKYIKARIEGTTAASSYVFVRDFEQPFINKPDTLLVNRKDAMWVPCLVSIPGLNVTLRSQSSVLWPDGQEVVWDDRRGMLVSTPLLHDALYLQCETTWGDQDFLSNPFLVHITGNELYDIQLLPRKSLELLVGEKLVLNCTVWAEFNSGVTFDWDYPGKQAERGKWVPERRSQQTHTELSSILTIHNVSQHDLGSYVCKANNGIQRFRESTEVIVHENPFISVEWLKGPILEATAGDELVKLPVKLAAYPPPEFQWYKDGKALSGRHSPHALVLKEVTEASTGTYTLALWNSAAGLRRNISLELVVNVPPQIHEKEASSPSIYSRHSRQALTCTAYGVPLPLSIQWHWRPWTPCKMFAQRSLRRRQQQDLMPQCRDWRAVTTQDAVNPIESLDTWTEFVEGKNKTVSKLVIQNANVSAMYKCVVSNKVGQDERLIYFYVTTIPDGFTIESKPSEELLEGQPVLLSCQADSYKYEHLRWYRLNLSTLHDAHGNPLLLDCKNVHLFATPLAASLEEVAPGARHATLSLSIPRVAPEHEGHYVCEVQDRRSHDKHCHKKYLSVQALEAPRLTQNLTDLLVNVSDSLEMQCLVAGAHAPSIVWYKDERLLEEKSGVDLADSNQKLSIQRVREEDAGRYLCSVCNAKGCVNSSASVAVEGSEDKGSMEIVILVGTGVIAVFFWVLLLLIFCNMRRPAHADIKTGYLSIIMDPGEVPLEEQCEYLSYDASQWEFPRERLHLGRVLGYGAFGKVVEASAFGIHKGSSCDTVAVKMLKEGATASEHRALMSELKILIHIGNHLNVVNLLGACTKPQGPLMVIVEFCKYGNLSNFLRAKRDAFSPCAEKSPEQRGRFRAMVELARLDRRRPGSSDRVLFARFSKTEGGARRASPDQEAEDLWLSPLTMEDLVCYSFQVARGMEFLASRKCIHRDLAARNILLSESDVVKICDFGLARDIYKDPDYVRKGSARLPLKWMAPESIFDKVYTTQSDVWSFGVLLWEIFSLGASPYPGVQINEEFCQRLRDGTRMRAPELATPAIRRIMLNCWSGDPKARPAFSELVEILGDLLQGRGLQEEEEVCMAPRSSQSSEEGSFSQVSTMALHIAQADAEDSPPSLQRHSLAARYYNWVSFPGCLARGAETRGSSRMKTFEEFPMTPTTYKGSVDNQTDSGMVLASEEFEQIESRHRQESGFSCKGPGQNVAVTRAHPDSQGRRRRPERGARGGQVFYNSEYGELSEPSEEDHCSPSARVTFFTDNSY

[17] = biological target: Vascular endothelial growth factor receptor 3 (Homo sapiens) (UniProt P35916); conditions: at 1 µM
[18] = biological target: Macrophage colony-stimulating factor 1 receptor (Homo sapiens) (UniProt P07333); conditions: at 0.1 µM
Sequence of Macrophage colony-stimulating factor 1 receptor (Homo sapiens) (P07333 whole entry): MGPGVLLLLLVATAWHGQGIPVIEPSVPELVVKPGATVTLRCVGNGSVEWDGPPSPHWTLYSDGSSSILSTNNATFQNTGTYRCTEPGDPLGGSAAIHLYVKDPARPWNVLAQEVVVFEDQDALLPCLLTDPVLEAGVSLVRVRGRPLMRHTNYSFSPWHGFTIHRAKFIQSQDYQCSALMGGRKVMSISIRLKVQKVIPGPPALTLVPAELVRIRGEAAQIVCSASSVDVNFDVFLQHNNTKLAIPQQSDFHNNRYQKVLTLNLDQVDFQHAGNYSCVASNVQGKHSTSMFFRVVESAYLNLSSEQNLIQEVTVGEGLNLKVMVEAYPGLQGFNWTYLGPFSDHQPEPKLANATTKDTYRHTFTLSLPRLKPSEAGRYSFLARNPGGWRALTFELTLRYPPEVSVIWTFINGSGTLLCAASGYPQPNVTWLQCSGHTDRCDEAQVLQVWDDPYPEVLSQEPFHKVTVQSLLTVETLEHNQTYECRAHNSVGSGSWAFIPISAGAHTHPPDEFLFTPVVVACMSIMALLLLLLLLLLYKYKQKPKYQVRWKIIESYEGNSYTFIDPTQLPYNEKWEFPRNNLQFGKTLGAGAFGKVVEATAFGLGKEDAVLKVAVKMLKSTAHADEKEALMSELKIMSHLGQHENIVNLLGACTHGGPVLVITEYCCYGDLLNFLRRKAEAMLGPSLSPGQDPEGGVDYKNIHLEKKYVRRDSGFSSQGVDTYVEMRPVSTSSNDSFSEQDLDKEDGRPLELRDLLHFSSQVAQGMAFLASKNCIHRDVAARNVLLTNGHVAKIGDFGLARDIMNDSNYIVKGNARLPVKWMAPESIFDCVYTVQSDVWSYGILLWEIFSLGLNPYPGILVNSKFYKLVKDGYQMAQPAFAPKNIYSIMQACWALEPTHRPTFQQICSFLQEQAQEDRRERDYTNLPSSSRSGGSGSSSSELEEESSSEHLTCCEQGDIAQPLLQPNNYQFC

[19] = biological target: Macrophage colony-stimulating factor 1 receptor (Homo sapiens) (UniProt P07333); conditions: at 1 µM
[20] = biological target: Tyrosine-protein kinase Fyn (Homo sapiens) (UniProt P06241); conditions: at 0.1 µM
Sequence of Tyrosine-protein kinase Fyn (Homo sapiens) (P06241 2-537 limits assumed): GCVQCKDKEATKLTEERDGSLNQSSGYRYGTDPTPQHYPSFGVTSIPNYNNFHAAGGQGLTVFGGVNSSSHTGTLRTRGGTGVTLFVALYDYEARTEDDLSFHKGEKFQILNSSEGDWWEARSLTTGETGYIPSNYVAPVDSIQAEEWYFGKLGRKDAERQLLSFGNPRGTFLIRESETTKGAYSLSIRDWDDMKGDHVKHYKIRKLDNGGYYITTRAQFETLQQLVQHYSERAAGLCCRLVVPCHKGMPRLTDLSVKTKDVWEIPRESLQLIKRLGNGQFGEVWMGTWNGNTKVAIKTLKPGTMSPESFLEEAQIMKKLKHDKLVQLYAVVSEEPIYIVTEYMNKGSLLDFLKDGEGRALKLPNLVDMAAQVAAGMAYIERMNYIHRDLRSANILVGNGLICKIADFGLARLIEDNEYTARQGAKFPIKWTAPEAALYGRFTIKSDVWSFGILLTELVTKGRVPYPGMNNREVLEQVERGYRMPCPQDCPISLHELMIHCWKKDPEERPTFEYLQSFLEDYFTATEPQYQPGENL

Compound	inhibition [1] [%]	inhibition [2] [%]	inhibition [3] [%]	inhibition [4] [%]	inhibition [5] [%]	inhibition [6] [%]	inhibition [7] [%]	inhibition [8] [%]	inhibition [9] [%]	inhibition [10] [%]	inhibition [11] [%]	inhibition [12] [%]	inhibition [13] [%]	inhibition [14] [%]	inhibition [15] [%]	inhibition [16] [%]	inhibition [17] [%]	inhibition [18] [%]	inhibition [19] [%]	inhibition [20] [%]
O=C(O[C@H]1CN[C@H](C#Cc2cc3ncnc(Nc4ccc(Cc5ccccc5)cc4)c3s2)C1)N1CCOCC1	3.15	1.41	1.96	2.89	4.01	1.71	1.61	2.18	2.21	4.6	7.49	1.59	1.47	3.54	-0.77	-2.62	4.62	-3.48	3.66	-0.06
CCN1CCC(CC(=O)Nc2n[nH]c3nnc(-c4cccc(F)c4F)cc23)CC1	4.56	1.55	1.21	2.78	1.49	2.04	2.93	2.55	1.27	0.14	-3.93	2.14	-0.76	4.15	-2.23	1.01	1.82	-1.12	5.72	-0.21
[O-][S+]1CCN(Cc2ccc(-c3ccc4ncnc(Nc5ccc(OCc6cccc(F)c6)c(Cl)c5)c4c3)o2)CC1	7.12	1.83	3.84	6.03	7.92	12.5	1.99	2.99	8.43	12.2	11.6	4.06	4.68	14.8	-0.26	4.68	7.72	1.84	5.71	1.57
COc1cccc(-c2c[nH]c3c(N/N=C/c4ccncc4)ncnc23)c1	16.8	1.94	10.6	2.57	2.88	3.57	-1.66	2.88	3.62	4.67	5.28	2.36	1.97	7.43	62.7	4.35	29.5	21.6	68.6	14.4
